{"source": "PubChem BioAssay AID504834", "about": "(National Center for Advancing Translational Sciences (NCATS), 2011)", "note": "Hit rate of the full screen: of about 320,000 compounds, about 22,000 (6.9%) were called active. Not shown: some 27% with an inconclusive outcome. The full list was thinned out, with actives kept by preference. A number with no mark means an inactive call. Calls come from the whole dose curve; as a rule, active = well fitted inhibition curve with a large enough effect; inconclusive = small, poorly fitted or top-dose-only effect, or another doubt; inactive = no such curve, though single readings can be large or run the other way. % is set by controls: 0 for no effect and ±100 for the full control effect; potency is the fitted concentration of half-maximal effect.", "data": [{"assay": "Primary qHTS for delayed death inhibitors of the malarial parasite plastid, 96 hour incubation", "settings": "P. falciparum luciferase reporter growth; series mostly up to 28.7 µM; activity change, negative = inhibition: at the top concentration", "how_it_was_run": "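P. falciparum expressing integrated firefly luciferase grown in erythrocytes (2% hematocrit, 0.05% parasitemia final) with compounds for 96 hours at 37 C, 5% CO2. Growth inhibition read as loss of luminescence after adding luciferase detection reagent.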", "units": {"activity change, negative = inhibition": "%"}, "values": [{"smiles": "CCCCn1c(N)c(N(CC(C)C)C(=O)c2cccc(S(=O)(=O)N3CC(C)OC(C)C3)c2)c(=O)[nH]c1=O", "note": "(stereo not drawn)", "activity change, negative = inhibition": -20.2}, {"smiles": "O=C(Nc1ccc(NC(=O)c2ccc3c(c2)OCO3)cc1)c1cccc(Cl)c1", "activity change, negative = inhibition": -12.7}, {"smiles": "COc1ccccc1-c1nnc(SCC(=O)Nc2cc(C)on2)o1", "Potency": "13.1 µM (active)"}, {"smiles": "C=CCC(NC(=O)Cc1ccccc1)C(=O)NCCC", "note": "(stereo not drawn)", "activity change, negative = inhibition": -3.59}, {"smiles": "COc1ccccc1OC(C)C(=O)Nc1ccc(S(=O)(=O)Nc2nccs2)cc1", "note": "(stereo not drawn)", "activity change, negative = inhibition": 50.1}, {"smiles": "COCCCNC(=O)C1CC(=O)N(CCc2ccc(F)cc2)C1", "note": "(stereo not drawn)", "activity change, negative = inhibition": 23.2}, {"smiles": "CCCn1c(C(Cc2ccccc2)NC(=O)COC)nc2ccccc21", "note": "(stereo not drawn)", "activity change, negative = inhibition": -3.62}, {"smiles": "CC(C)COC(=O)C1C2C=CC3(CN(C(C)c4ccc(Br)cc4)C(=O)C13)O2", "note": "(stereo not drawn)", "Potency": "6.57 µM (active)"}, {"smiles": "COc1cccc(CCNC(=O)c2cccc(NC(=O)C3=C(C)OCCS3)c2)c1", "Potency": "11.7 µM (active)"}, {"smiles": "Cc1ccccc1N1CCN(CCCN2C(=O)C3CCCCN3C2=O)CC1", "note": "(stereo not drawn)", "activity change, negative = inhibition": 7.49}, {"smiles": "CC1=C(C(=O)OC(C)(C)C)C(c2ccc(Br)cc2)NC(=O)N1CCCC(=O)O", "note": "(stereo not drawn)", "activity change, negative = inhibition": 0.837}, {"smiles": "CC1(C)Cc2c(sc3nc4n(c(=N)c23)CCCCC4)CO1", "activity change, negative = inhibition": -12.3}, {"smiles": "COC(=O)c1ccc(CN2C(=O)NC(c3ccccc3)(c3ccccc3)C2=O)o1", "activity change, negative = inhibition": -23.7}, {"smiles": "COc1ccc(-c2noc(CNC(=O)C(C)Oc3ccccc3)n2)cc1", "note": "(stereo not drawn)", "Potency": "13.1 µM (active)"}, {"smiles": "COc1ccc(S(=O)(=O)NC(C)C)cc1C(=O)NC1CCCCC1", "activity change, negative = inhibition": -13.1}, {"smiles": "COc1ccc(NS(=O)(=O)c2ccc(N3CCN(CCO)CC3)c([N+](=O)[O-])c2)cc1", "activity change, negative = inhibition": -11.6}, {"smiles": "O=C(Cc1ccccc1)Nc1cccc(NC(=O)c2ccccc2)c1", "activity change, negative = inhibition": 127}, {"smiles": "COc1ccccc1C(=O)NCC(=O)NCCSc1ccc(Br)cc1", "activity change, negative = inhibition": -14.1}, {"smiles": "Cc1ccc(CNC(=O)CC(NC(=O)c2ccccc2)c2ccccc2)cc1", "note": "(stereo not drawn)", "activity change, negative = inhibition": -14.6}, {"smiles": "O=C(NCc1ccccc1Cl)c1ccc2c(=O)n(CC3CCCO3)c(=S)[nH]c2c1", "note": "(stereo not drawn)", "activity change, negative = inhibition": 45.6}, {"smiles": "COc1ccc(C2C(C#N)=C(N)N(c3ncn[nH]3)C3=C2C(=O)CCC3)cc1", "note": "(stereo not drawn)", "activity change, negative = inhibition": 0}, {"smiles": "CCc1cccc(NC(=S)N(CCN(C)C)C2CCN(C(C)C)CC2)c1", "activity change, negative = inhibition": 6.36}, {"smiles": "CN(CC(=O)NC1CCCCC1)S(=O)(=O)c1cccc2cccnc12", "activity change, negative = inhibition": 22.2}, {"smiles": "Cn1cnnc1SCc1nnc(-c2ccccc2Br)o1", "activity change, negative = inhibition": 22.1}, {"smiles": "CN(c1ccc(OCC(=O)O)cc1)S(=O)(=O)c1ccc2ccccc2c1", "activity change, negative = inhibition": -7.57}, {"smiles": "Nc1c(N(Cc2ccco2)C(=O)c2cccc(F)c2)c(=O)[nH]c(=O)n1Cc1ccccc1", "activity change, negative = inhibition": -29.7}, {"smiles": "CC(=O)C1=C(O)C(=O)N(c2ccc(Br)cc2)C1c1ccc([N+](=O)[O-])cc1", "note": "(stereo not drawn)", "activity change, negative = inhibition": -0.955}, {"smiles": "COc1ccc(-c2noc(C(C)NS(=O)(=O)c3ccc(NC(C)=O)cc3)n2)cc1", "note": "(stereo not drawn)", "activity change, negative = inhibition": -5.21}, {"smiles": "O=C(Nc1ccc2c(c1)OCO2)C1CC1(Cl)Cl", "note": "(stereo not drawn)", "activity change, negative = inhibition": 161}, {"smiles": "COc1ccc(Cl)cc1NC(=O)NCC1CCN(Cc2ccccc2F)CC1", "activity change, negative = inhibition": 12.4}, {"smiles": "Cc1ccc(C)c(Cn2cnc3c(oc4ccccc43)c2=O)c1", "Potency": "2.08 µM (active)"}, {"smiles": "O=S(=O)(c1ccc2c(c1)OCCO2)N1CCc2ccccc21", "activity change, negative = inhibition": 0}, {"smiles": "NC(=S)Nc1c(Cl)cccc1Cl", "activity change, negative = inhibition": -1.64}, {"smiles": "Cc1ccc(C(=O)C[n+]2cc(-c3ccccc3)n3c2CCCCC3)cc1", "Potency": "0.415 µM (active)"}, {"smiles": "COCCN1C(=O)N[C@@H](c2ccccc2)C(C(=O)OC)=C1C", "activity change, negative = inhibition": -11.4}, {"smiles": "O=C1C=C(c2cccc(Cl)c2O)C[C@@H](c2ccc(F)cc2)C1", "Potency": "4.65 µM (active)"}, {"smiles": "CSc1nc2ccc(S(=O)(=O)N3CCc4ccccc43)cc2s1", "activity change, negative = inhibition": -24.9}, {"smiles": "COc1ccccc1CNC(=O)COC(=O)CNS(=O)(=O)c1ccc(NC(C)=O)cc1", "activity change, negative = inhibition": -14.5}, {"smiles": "Cc1cc(C)cc(NC(=S)NCCCN2CCOCC2)c1", "activity change, negative = inhibition": 2.48}, {"smiles": "Cc1sc2nc(SCCO)n(-c3ccccc3)c(=O)c2c1C", "Potency": "10.4 µM (active)"}, {"smiles": "CCOc1ccc(S(=O)(=O)N2CCN(C(=S)NCC3CCCO3)CC2)cc1", "note": "(stereo not drawn)", "Potency": "2.94 µM (active)"}, {"smiles": "COc1cccc(COc2ccc(N(C)S(=O)(=O)c3ccccc3)cc2)c1", "activity change, negative = inhibition": -12.1}, {"smiles": "COc1cc(Nc2nc3ccc(Cl)cc3n3cnnc23)cc(OC)c1OC", "activity change, negative = inhibition": 7.11}, {"smiles": "CN(C)c1cccc(C(=O)N2CCC(n3nccc3NC(=O)C3CCOC3)CC2)c1", "note": "(stereo not drawn)", "activity change, negative = inhibition": 16.6}, {"smiles": "CCOC(=O)Cn1c(SC)nc2sc3c(c2c1=O)CC(C)(C)OC3", "activity change, negative = inhibition": 0.247}, {"smiles": "Cc1ccc(O)c(/C=N/NC(=O)COc2ccc3c(C)cc(=O)oc3c2)c1", "Potency": "10.4 µM (active)"}, {"smiles": "CC(=O)N/C(=C\\c1ccccc1)C(=O)OC(C)C(=O)N(C)c1ccccc1", "note": "(stereo not drawn)", "activity change, negative = inhibition": 22.6}, {"smiles": "CCCCOC(=O)Nc1nnc(CC(=O)NCc2ccccc2)s1", "activity change, negative = inhibition": -8.9}, {"smiles": "COc1ccccc1/C=C/C(=O)OCC(=O)NC1CCCCCC1", "activity change, negative = inhibition": -6.99}, {"smiles": "OCC[C@H]1C[C@H](O)[C@@H](O)[C@]2(Cc3ccccc3CO2)O1", "activity change, negative = inhibition": 85.6}, {"smiles": "CCCOc1ccc(Cc2c(O)nc(N)[nH]c2=O)cc1C", "activity change, negative = inhibition": -17.1}, {"smiles": "O=C(NC1CCN(Cc2ccccc2)CC1)c1c(F)cccc1F", "activity change, negative = inhibition": 84.5}, {"smiles": "O=C(c1ccc(Cl)cc1)c1ccc(OCC(O)CN2CCCCC2)cc1", "note": "(stereo not drawn)", "Potency": "2.33 µM (active)"}]}]}
